Compound activity from PubChem.
PMK inhibit: S. pneumoniae PMK inhibitors, primary screen, biochemical, mevalonate pathway, pilot trial included | phosphomevalonate kinase (Streptococcus pneumoniae D39) | purified PMK, PK/LDH-coupled NADH absorbance 340 nm | inhibition, % at 10 µM | 0.49% of 65,000 active | AID 539, 2006;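 active = top-ranked compounds by inhibition in the single 10 µM screen, taking a fixed number of the strongest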
Spn MK inh: S. pneumoniae MK inhibitors, primary screen, biochemical, PK/LDH-coupled NADH absorbance | mevalonate kinase [Streptococcus pneumoniae D39] | purified MK, PK/LDH-coupled NADH absorbance 340 nm | inhibition, % at 10 µM | 0.48% of 65,000 active;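 active = ranked among the strongest by inhibition in the single 10 µM screen, a fixed top-ranked set picked for dose follow-up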
Autofluor 339: intrinsic fluorescence of library compounds, ex339/em460 – biochemical, MLSMR library, data from DPM-DC assay, artefact control, profiling panel | compound autofluorescence, ex339/em460 nm, NADH buffer; stronger effect = higher value; 1 = no-compound wells, NADH background | fluorescence fold increase at 10 µM | 5.5% of 65,000 active;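 active = at 10 µM, mean starting fluorescence two-fold or more over control wells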;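 note: signal is the first read of a kinetic run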
NADH enzymes: inhibitors of PK/LDH coupling enzymes, profiling panel, artefact control, biochemical, MLSMR library; 0.02% of 65,000 active; IC50, µM (series often up to 10 µM); coupled PK/LDH NADH assays, four targets;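 active = single-dose screening hits from any of four coupled enzyme assays that gave an IC50 when retested across doses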;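 note: the DPM-DC format reads NADH fluorescence rather than 340 nm absorbance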
A340 absorber: compound light absorbance at 340 nm, profiling panel, artefact control, biochemical, MLSMR library, data from PS, PMK, MK assays; compound absorbance at 340 nm, fold over control; fold change at 10 µM; 65,000 tested, under 10 active; AID 708, 2007;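 active = at 10 µM dose, initial 340 nm absorbance at least 2 fold that of control wells; inactive = change under 2 fold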;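 note: initial absorbance extrapolated from kinetic A340 decline of NADH oxidation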
DPM-DC inhibit: S. pneumoniae DPM-DC inhibitors, primary screen, biochemical, PK/LDH-coupled NADH fluorescence | diphosphomevalonate decarboxylase (Streptococcus pneumoniae D39) | purified DPM-DC | calls only at 10 µM | 0.49% of 65,000 active;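 active = the 320 compounds with the highest percent inhibition in the single-dose primary screen, excluding strongly autofluorescent ones, cut at about 32% in these data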;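 note: kinetic rate of NADH fluorescence loss reporting ADP formed by the decarboxylase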
Numbers stand for hits; - = inactive; . = no result shown; + = active, no number. Most compounds without a hit are left out; they make up all but 6.5% or so of the library.

SMILES | PMK inhibit | Spn MK inh | Autofluor 339 | NADH enzymes | A340 absorber | DPM-DC inhibit
C=CCn1cnc2c(NCc3ccccc3)ncnc21 | - | + | - | - | - | -
O=c1oc2ccc(Br)cc2cc1-c1nc2ccccc2o1 | - | - | 2.3 | - | - | -
CN(C)C(=O)N1CCCC(C(=O)NCc2cccs2)C1 (stereo not drawn) | - | - | - | - | - | -
COc1ccc2c(c1)c(=O)oc1cc(OCC(=O)N3CCC(C)CC3)ccc12 | - | - | 3.5 | - | - | .
N#Cc1c(N2CCN(C(=O)c3ccco3)CC2)nc(-c2ccccc2)c2c1CCCC2 | - | - | 2.2 | - | - | .
CCOC(=O)N1CCC(NC(=O)c2ccc3c(c2)N(C)CCS3)CC1 | - | - | 3.4 | - | - | .
COc1ccc(-n2nc(C(=O)NCc3ccco3)c3c4ccccc4n(C)c3c2=O)cc1 | - | - | 4.8 | - | - | .
COc1cc(C(=O)OCCN2CCOCC2)cc(OC)c1OC | - | - | - | - | - | -
CCCCCn1c(CCCNC(=O)CC)nc2ccccc21 | - | - | - | - | - | -
CCn1c2ccccc2c2cc(N)ccc21 | - | - | 2.9 | - | - | .
Cc1cc(C(=O)COc2ccc3ccc(=O)oc3c2)c(C)n1Cc1cccs1 | - | - | 2.6 | - | - | -
CCc1ccc(OCC(=O)N(C)C)c(Br)c1 | - | - | - | - | - | -
COc1ccc(C(=O)CN2C(=O)C(C)(C)Oc3ccc(C(=O)N4CCCCCC4)cc32)cc1 | - | - | - | - | - | -
Cc1cc(C)nc(SCC(=O)NCc2ccco2)n1 | - | - | - | - | - | -
Cc1ccccc1NC(=O)c1nc[nH]c1C(=O)NCc1ccccc1 | - | - | - | - | - | -
CCn1nc(NC(=O)c2ccccn2)c2cc3cccc(C)c3nc21 | - | - | 3.4 | - | - | .
COc1ccccc1CNC(=O)c1cnc2sccn2c1=O | - | - | - | - | - | -
COc1ccc(N2CCN(c3ccc(NC(=O)C4CCCCC4)cc3C#N)CC2)cc1 | - | - | 2.19 | - | - | -
Clc1ccc(OCc2nnc(-c3ccccc3Br)o2)c(Cl)c1 | - | - | - | - | - | -
COC(=O)c1cc(Nc2ncnc3c2cnn3-c2ccccc2)cc(C(=O)OC)c1 | - | - | - | - | - | -
O=C1C(Cl)=C(NCC2CCCO2)C(=O)N1Cc1ccccc1 (stereo not drawn) | - | - | - | - | - | +
COc1ccc(-c2nc(N3CCOCC3)nc3n[nH]c(N)c23)cc1 | - | - | - | - | - | -
O=C(NCc1cn2ccccc2n1)c1ccc(Br)o1 | - | - | - | - | - | -
N#Cc1nc(-c2ccc(OCc3ccccc3Cl)cc2)oc1NCCCn1ccnc1 | - | - | 2.34 | - | - | -
Cc1ccc(-n2nc3ccc(N)cc3n2)cc1 | - | - | 2.1 | - | - | .
SMILES | PMK inhibit | Spn MK inh | Autofluor 339 | NADH enzymes | A340 absorber | DPM-DC inhibit
CCOCCn1c(=O)c2c(nc3n2CCN3c2ccc(CC)cc2)n(C)c1=O | - | - | - | - | - | -
CCOC(=O)c1c(NC(=O)c2cccs2)sc2c1CCCC2 | - | - | 2.26 | - | - | .
CCCC(C(=O)NC1CCCC1)N(C(=O)Cn1nnc(-c2ccc(C)o2)n1)c1ccccc1OC (stereo not drawn) | - | - | - | - | - | -
Cn1c(=O)cc(OCC(=O)N2CCC(N3CCCCC3)CC2)c2ccccc21 | - | - | - | - | - | -
CCCOc1ccc(C2C(C(=O)OC)=CN(CCOC)C=C2C(=O)OC)cc1 | - | - | 2.6 | - | - | .
COc1cc(C(=O)Nc2ccc3c(c2)OCO3)ccc1-n1cnnn1 | - | - | - | - | - | +
Cc1c(C)c2ccc(OCC(=O)N(C)C)c(C)c2oc1=O | - | - | 3.7 | - | - | .
CCn1c2c(c3cc(Cl)ccc31)CCCC2=O | - | - | - | - | - | -
Cc1ccc(Cn2c3ccccc3c3cn[nH]c(=O)c32)cc1 | - | - | - | - | - | -
COc1ccc(S(=O)(=O)Cc2ccccc2)cc1N | - | . | - | - | - | -
COc1ccc2c(c1OC)C(=O)N1C(C(=O)O)Cc3c([nH]c4ccccc34)C21 (stereo not drawn) | - | - | 2.17 | - | - | -
O=C(NCCCn1ccnc1)c1cc2c(s1)CCCCC2 | - | - | - | - | - | -
c1ccc(N2CCN(c3cnccn3)CC2)nc1 | - | - | - | - | - | +
Cc1nc2sc(C(c3ccc(F)cc3)N3CCN(C(=O)c4ccco4)CC3)c(O)n2n1 (stereo not drawn) | - | - | - | - | - | -
OC1CCCN(Cc2ccc3c(c2)Cc2ccccc2-3)C1 (stereo not drawn) | 33 | - | - | - | - | -
CCOc1ccc(CC(=O)NCc2cn3c(C)csc3n2)cc1 | - | - | - | - | - | -
CCOC(=O)N1CCN(C(=O)c2cc(-c3ccc(OCC)cc3)nc3ccccc23)CC1 | - | - | 5.2 | - | - | .
O=C(Nc1ccccc1C(=O)OCC(=O)N1CCc2ccccc2C1)c1ccco1 | - | - | - | - | - | -
Cc1ccc(C(C(=O)NC2CCCC2)N(Cc2cccnc2)C(=O)c2snc(C(N)=O)c2N)o1 (stereo not drawn) | - | - | 2.6 | - | - | -
COc1ccccc1Oc1coc2cc(OC(=O)N3CCOCC3)ccc2c1=O | - | - | - | - | - | -
Cc1[nH]c2ccccc2c1-c1nc2ccccc2[nH]1 | - | - | - | - | - | -
Cc1nc2c(C)cccn2c1/C(O)=C1\C(=O)C(=O)N(CCN(C)C)C1c1ccncc1 (stereo not drawn) | - | - | - | - | - | -
CCn1nc(NC(=O)c2ccncc2)c2cc3ccccc3nc21 | - | - | - | - | - | -
O=C(C1CCN(S(=O)(=O)N2CCC3(CC2)OCCO3)CC1)N1CCc2ccccc2C1 | - | - | - | - | - | -
O=C(OCCN1C(=O)c2ccccc2C1=O)c1cc(=O)[nH]c2ccccc12 | - | - | - | - | - | -
SMILES | PMK inhibit | Spn MK inh | Autofluor 339 | NADH enzymes | A340 absorber | DPM-DC inhibit
Cc1ccc(S(=O)(=O)N2CCCC(C(=O)NCC3COCCO3)C2)cc1 (stereo not drawn) | - | - | - | - | - | -
CCOC(=O)CNc1c(-c2ccc(F)cc2)nc2cnccn12 | - | - | 2.3 | - | - | .
COc1cccc(C(=O)Nc2ncc3c(n2)CC(C)(C)CC3=O)c1 | - | - | - | - | - | -
CCOC(=O)c1nn(-c2cc(C(=O)OC)cc(C(=O)OC)c2)cc1O | - | - | - | - | - | -
COC(=O)C1=C(C)N(c2ccc(Cl)c(Cl)c2)C(=O)C1 | - | - | - | - | - | -
Cc1cc(C)n2c(SCC(=O)N(C)C3CCS(=O)(=O)C3)nnc2n1 (stereo not drawn) | 25 | - | - | - | - | -
